# Results filed as inconclusive are left out. Calls of active or inactive are those of the source.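 Rule for the calls, unless noted: active = normalized viability below 100% at a tested concentration; inactive = the rest.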
# Tests used:
# [1] = viability loss in pontine glioma line – cell-based, SU-DIPG-XVII, MIPE5.0, CellTiter-Glo, qHTS, dose response (AID 1347060; cut-off not given, nearly all actives have AC50 up to about 26 µM;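 for AC50: cells exposed to compound for 48 hours before viability readout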); conditions: CellTiter-Glo ATP luminescence
# [2] = viability loss in pontine glioma line – cell-based, SU-DIPG-XIII, MIPE5.0, CellTiter-Glo, qHTS, dose response (AID 1347064; cut-off not given, nearly all actives have AC50 up to about 23 µM;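 for AC50: cells exposed to compound for 48 hours before the viability read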); conditions: CellTiter-Glo ATP luminescence
# [3] = viability loss in pontine glioma line – cell-based, SU-DIPG-XXV, MIPE5.0, CellTiter-Glo, qHTS, dose response (AID 1347065; cut-off not given, nearly all actives have AC50 up to about 26 µM;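 note: cells exposed to compound for 48 hours before ATP readout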); conditions: CellTiter-Glo ATP luminescence
# [4] = JHH-DIPG-1 glioma cell viability, MIPE5.0 library, CellTiter-Glo luminescence, qHTS (AID 1347067; cut-off not given, nearly all actives have AC50 up to about 26 µM;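 note: cells exposed to compound for 48 hours before readout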); conditions: JHH-DIPG-1 glioma viability, CellTiter-Glo ATP luminescence
# [5] = growth inhibition of DIPG cells – cell-based, MIPE5.0 library, qHTS (AID 1347068; cut-off not given, nearly all actives have IC50 up to about 30 µM;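 for IC50: cells exposed to compound for 48 hours before viability readout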); conditions: SU-DIPG-XXV viability
# [6] = viability loss with induced miR-34 in A549 – imaging, A549 dox-inducible miR-34, nuclei and caspase counts, primary screen (AID 1347080;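 active = compounds whose cell count with miR-34 switched on is under 0.7 times the count with it off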); conditions: A549 miR-34 inducible, Hoechst nuclei count, 48 h
# [7] = MELAS cybrid and Rieske KO viability enhancers – cell-based, MELAS cybrids, Rieske KO mouse fibroblasts, CellTiter-Glo, primary screen (AID 1508586;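 active = mean z-score across replicates of 1.96 or higher in either the MELAS or the Rieske mutant cell line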;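 note: z relative to plate mean and SD of compound and empty wells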); conditions: low glucose
# [8] = drug combination growth inhibition, ovarian cancer – cell-based, oncology-focused library, rucaparib conditional, profiling panel (AID 1508598); conditions: patient-derived ovarian cancer cells, CellTiter-Glo viability, 144 h, stronger effect = lower value
# [9] = growth inhibition, single agent or in combination, cell-based, chromothripsis tumors, cisplatin or BGB combos (AID 1671449; in the data active = inhibition above about 80%;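 note: cells exposed for 96 hours; 0% = vehicle DMSO and 100% = killing by high DMSO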); conditions: LFS_MB_P medulloblastoma cells
# [10] = growth inhibition, single agent and combos, cell-based, chromothripsis tumors, cisplatin or BGB combos (AID 1671450; in the data active = inhibition above about 80%;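 note: cells exposed to compound for four days; 0% = vehicle DMSO and 100% = cell killing by high DMSO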); conditions: HDN33 neuroblastoma cells, stronger effect = higher value
# [11] = growth inhibition, single agents and combos, ICB984, cell-based, cisplatin or BGB combos, synergistic combos for chromothripsis tumors (AID 1671451; call rule not given here;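 note: cells exposed for 96 hours before readout; 0% = vehicle DMSO and 100% = killing by high DMSO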); conditions: ICB984 medulloblastoma cells, drug combinations, stronger effect = higher value
# [12] = growth inhibition, single agents and combos, LFS_MB_1R, cell-based, cisplatin or BGB combos, synergistic combos for chromothripsis tumors (AID 1671452; in the data active = inhibition above about 80%;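 note: cells exposed for 96 hours before readout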); conditions: LFS_MB_1R medulloblastoma cells, stronger effect = higher value
# [13] = growth inhibition, single agents and combos, HTB85, cell-based, BGB or cisplatin IC20 combos, synergistic combos for chromothripsis tumors (AID 1671453; in the data active = inhibition above about 80%;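 note: cells exposed for 96 hours before readout; 0% = vehicle DMSO and 100% = high DMSO killing control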); conditions: HTB85 osteosarcoma cells, drug combinations, stronger effect = higher value
# [14] = growth inhibition, single agents and combos, CRL2098, cell-based, BGB or cisplatin IC20 combos, synergistic combos for chromothripsis tumors (AID 1671454; in the data active = inhibition above about 80%;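 note: cells exposed for 96 h before readout; 0% = vehicle DMSO and 100% = killing by high DMSO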); conditions: CRL2098 osteosarcoma cells, drug combinations, stronger effect = higher value
# [15] = growth inhibition, single agents and combos, HD-MB03, cell-based, BGB or cisplatin IC20 combos, synergistic combos for chromothripsis tumors (AID 1671455; in the data active = inhibition above about 83%;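 note: 0% = vehicle DMSO and 100% = high DMSO as cytotoxic control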); conditions: HD-MB03 medulloblastoma cells, stronger effect = higher value
# [16] = growth inhibition, single agents and combos, UWB1.289, cell-based, BGB or cisplatin combos, synergistic combos for chromothripsis tumors (AID 1671456; in the data active = inhibition above about 80%;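 note: cells exposed to compound for four days; 0% = vehicle DMSO and 100% = killing by high DMSO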); conditions: UWB1.289 ovarian carcinoma cells, stronger effect = higher value
# [17] = growth inhibition, MDA-MB-436, cell-based, BGB or cisplatin combos, synergistic combos for chromothripsis tumors (AID 1671458; call rule not given here;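 note: cells exposed for 96 hours; 0% = vehicle DMSO and 100% = killing by high DMSO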); conditions: MDA-MB-436 breast carcinoma growth inhibition, drug combinations, stronger effect = higher value
# [18] = BT084 cell growth, single and combined drugs, ICGC_MB145, cisplatin and BGB IC40 combos (AID 1671461; in the data active = inhibition above about 80%;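 note: cells exposed to drugs for 96 hours; 0% = vehicle DMSO and 100% = high DMSO full killing control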); conditions: BT084 medulloblastoma cells, drug combinations, stronger effect = higher value
# [19] = RCMB18 cell growth, single agent and combined, cisplatin and BGB IC40 combos (AID 1671462; in the data active = inhibition above about 80%;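 note: cells exposed to compound for four days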); conditions: RCMB18 medulloblastoma cells, stronger effect = higher value
# [20] = CRL1545 cell growth, single agent and combined, cisplatin and BGB IC20 combos (AID 1671464; in the data active = inhibition above about 80%;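 note: cells exposed to compound for 96 hours before readout; 0% = vehicle DMSO and 100% = high DMSO killing control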); conditions: CRL1545 osteosarcoma cells, stronger effect = higher value
# [21] = measured here: combination with BGB IC40, at 0.05 µM
# [22] = measured here: with BGB IC20 combination, at 0.5 µM
# [23] = measured here: with cisplatin IC20 combination, at 0.5 µM
# [24] = measured here: combination with cisplatin, at 0.5 µM
compound,measurement,setting,value
C=CC(=O)Nc1cccc(Nc2nc(Nc3ccc(NC4CN(CCF)C4)cc3OC)ncc2C(F)(F)F)c1,AC50,[1],1480 nM (active)
same,AC50,[2],2350 nM (active)
same,AC50,[3],1320 nM (active)
same,AC50,[4],2630 nM (active)
same,IC50,[5],833 nM (active)
same,fold change,"[6]; stronger effect = lower value, cell number ratio, induced over uninduced",0.964 (inactive)
same,fold change,[6]; measured here: relative caspase fold change +Dox/-Dox,0.345
same,cell count,"[6]; measured here: total cells with miR-34 induction, stronger effect = lower value",1930
same,cell count,[6]; measured here: total cells without miR-34 induction,2000
same,z-score,"[7]; MELAS cybrid survival, CellTiter-Glo 48 h, stronger effect = higher value",0.32 (inactive)
same,z-score,"[7]; Rieske KO mouse fibroblast survival, CellTiter-Glo 72 h",1.6
same,viability,"[8]; at 0.000305 µM, OCI-C5x cells, with rucaparib 10 µM, 100% = cells with rucaparib alone",115% (inactive)
same,viability,"[8]; at 0.000305 µM, OCI-C5x cells, without rucaparib",107% (inactive)
same,viability,"[8]; at 0.000305 µM, OCI-P5x cells, with rucaparib 20 µM, 100% = cells with rucaparib alone",98.4% (active)
same,viability,"[8]; at 0.000305 µM, OCI-P5x cells, without rucaparib",92.9% (active)
same,viability,"[8]; at 0.00122 µM, OCI-C5x cells, with rucaparib 10 µM, 100% = cells with rucaparib alone",122% (inactive)
same,viability,"[8]; at 0.00122 µM, OCI-C5x cells, without rucaparib",120% (inactive)
same,viability,"[8]; at 0.00122 µM, OCI-P5x cells, with rucaparib 20 µM, 100% = cells with rucaparib alone",99.4% (active)
same,viability,"[8]; at 0.00122 µM, OCI-P5x cells, without rucaparib",89.9% (active)
same,viability,"[8]; at 0.00488 µM, OCI-C5x cells, with rucaparib 10 µM, 100% = cells with rucaparib alone",123% (inactive)
same,viability,"[8]; at 0.00488 µM, OCI-C5x cells, without rucaparib",114% (inactive)
same,viability,"[8]; at 0.00488 µM, OCI-P5x cells, with rucaparib 20 µM, 100% = cells with rucaparib alone",96.9% (active)
same,viability,"[8]; at 0.00488 µM, OCI-P5x cells, without rucaparib",94.8% (active)
same,viability,"[8]; at 0.0195 µM, OCI-C5x cells, with rucaparib 10 µM, 100% = cells with rucaparib alone",118% (inactive)
same,viability,"[8]; at 0.0195 µM, OCI-C5x cells, without rucaparib",108% (inactive)
same,viability,"[8]; at 0.0195 µM, OCI-P5x cells, with rucaparib 20 µM, 100% = cells with rucaparib alone",98.4% (active)
same,viability,"[8]; at 0.0195 µM, OCI-P5x cells, without rucaparib",103% (inactive)
same,viability,"[8]; at 0.0781 µM, OCI-C5x cells, with rucaparib 10 µM, 100% = cells with rucaparib alone",102% (inactive)
same,viability,"[8]; at 0.0781 µM, OCI-C5x cells, without rucaparib",115% (inactive)
same,viability,"[8]; at 0.0781 µM, OCI-P5x cells, with rucaparib 20 µM, 100% = cells with rucaparib alone",103% (inactive)
same,viability,"[8]; at 0.0781 µM, OCI-P5x cells, without rucaparib",98.1% (active)
same,viability,"[8]; at 0.313 µM, OCI-C5x cells, with rucaparib 10 µM, 100% = cells with rucaparib alone",132% (inactive)
same,viability,"[8]; at 0.313 µM, OCI-C5x cells, without rucaparib",127% (inactive)
same,viability,"[8]; at 0.313 µM, OCI-P5x cells, with rucaparib 20 µM, 100% = cells with rucaparib alone",106% (inactive)
same,viability,"[8]; at 0.313 µM, OCI-P5x cells, without rucaparib",104% (inactive)
same,viability,"[8]; at 1.25 µM, OCI-C5x cells, with rucaparib 10 µM, 100% = cells with rucaparib alone",119% (inactive)
same,viability,"[8]; at 1.25 µM, OCI-C5x cells, without rucaparib",126% (inactive)
same,viability,"[8]; at 1.25 µM, OCI-P5x cells, with rucaparib 20 µM, 100% = cells with rucaparib alone",83.8% (active)
same,viability,"[8]; at 1.25 µM, OCI-P5x cells, without rucaparib",83.2% (active)
same,viability,"[8]; at 5 µM, OCI-C5x cells, with rucaparib 10 µM, 100% = cells with rucaparib alone",19.5% (active)
same,viability,"[8]; at 5 µM, OCI-C5x cells, without rucaparib",94.4% (active)
same,viability,"[8]; at 5 µM, OCI-P5x cells, with rucaparib 20 µM, 100% = cells with rucaparib alone",13.3% (active)
same,viability,"[8]; at 5 µM, OCI-P5x cells, without rucaparib",20% (active)
C=C1[C@H](CO)[C@@H](O)C[C@@H]1n1cnc2c(=O)[nH]c(N)nc21,outcome,[1],inactive
same,outcome,[2],inactive
same,outcome,[3],inactive
same,outcome,[4],inactive
same,outcome,[5],inactive
same,inhibition,"[9]; at 0.5 µM, stronger effect = higher value",-21.8% (inactive)
same,inhibition,"[9]; measured here: combination with BGB IC20, at 0.005 µM",5.29%
same,inhibition,"[9]; measured here: combination with BGB IC40, at 0.005 µM",73.1%
same,inhibition,[9]; [21],2.38%
same,inhibition,"[9]; measured here: combination with cisplatin, at 0.5 µM, stronger effect = higher value",-17.3%
same,inhibition,"[9]; measured here: combination with cisplatin, at 5 µM, stronger effect = higher value",-13.1%
same,inhibition,"[10]; BGB combo, at 5 µM",-36.2%
same,inhibition,[10]; at 0.5 µM,-7.93% (inactive)
same,inhibition,"[10]; cisplatin combo, at 5 µM",-16.1%
same,inhibition,[10]; [22],-13.1%
same,inhibition,[10]; [23],-0.869%
same,inhibition,"[10]; single agent, at 5 µM",-23.6%
same,inhibition,"[11]; BGB IC20 combo, at 0.005 µM",-16%
same,inhibition,"[11]; BGB IC40 combo, at 0.005 µM",-1.32%
same,inhibition,"[11]; BGB IC40 combo, at 0.05 µM",-29.5%
same,inhibition,[11]; at 0.5 µM,-11.2% (inactive)
same,inhibition,"[11]; cisplatin combo, at 0.05 µM",-36.2%
same,inhibition,"[11]; cisplatin combo, at 0.5 µM",-7.79%
same,inhibition,"[11]; cisplatin combo, at 5 µM",-2.87%
same,inhibition,"[11]; measured here: 5 uM single agent, at 5 µM",-12.5%
same,inhibition,[12]; at 0.5 µM,-2.98% (inactive)
same,inhibition,[12]; [21],-6.72%
same,inhibition,[12]; [24],-9.39%
same,inhibition,"[12]; measured here: combination with cisplatin, at 5 µM",13.9%
same,inhibition,[13]; at 0.5 µM,-14.3% (inactive)
same,inhibition,"[13]; measured here: with BGB IC20, at 0.5 µM",-14.3%
same,inhibition,"[13]; measured here: with BGB IC20, at 5 µM",-13%
same,inhibition,"[13]; measured here: with cisplatin IC20, at 0.5 µM",-20.6%
same,inhibition,"[13]; measured here: with cisplatin IC20, at 5 µM",-13.2%
same,inhibition,"[13]; single agent, at 5 µM",-13%
same,inhibition,[14]; at 0.5 µM,-23% (inactive)
same,inhibition,"[14]; measured here: combination with BGB at IC20, at 0.5 µM",-65.5%
same,inhibition,"[14]; measured here: combination with cisplatin at IC20, at 0.5 µM",-29.3%
same,inhibition,[15]; at 0.5 µM,0.83% (inactive)
same,inhibition,"[15]; measured here: combo with BGB at IC20, at 0.5 µM",-0.76%
same,inhibition,"[15]; measured here: combo with cisplatin at IC20, at 0.5 µM",-1.27%
same,inhibition,[16]; at 0.5 µM,-8.13% (inactive)
same,inhibition,"[16]; measured here: inhibition with BGB combination, at 0.05 µM",1.38%
same,inhibition,"[16]; measured here: inhibition with cisplatin combination, at 0.05 µM",-3.75%
same,inhibition,[17]; at 0.5 µM,-0.47% (inactive)
same,inhibition,"[17]; measured here: BGB combination, at 0.5 µM",-0.92%
same,inhibition,"[17]; measured here: BGB combination, at 5 µM",-0.668%
same,inhibition,"[17]; measured here: cisplatin combination, at 0.5 µM",0.06%
same,inhibition,"[17]; measured here: cisplatin combination, at 5 µM",-10.2%
same,inhibition,[18]; at 0.5 µM,4.2% (inactive)
same,inhibition,"[18]; cisplatin combination, at 0.5 µM",2.02%
same,inhibition,"[18]; cisplatin combination, at 5 µM",-20%
same,inhibition,"[18]; measured here: BGB IC40 combination 0.05 uM, at 0.05 µM",-15.2%
same,inhibition,"[18]; single agent, at 5 µM",6.8%
same,inhibition,[19]; at 0.5 µM,-7.97% (inactive)
same,inhibition,"[19]; cisplatin combo, at 5 µM",3.9%
same,inhibition,"[19]; measured here: BGB IC40 combination, at 0.05 µM",-6.21%
same,inhibition,[19]; [24],-17.4%
same,inhibition,"[19]; single agent, at 5 µM",-2.06%
same,inhibition,[20]; at 0.5 µM,-6.46% (inactive)
same,inhibition,[20]; [22],-39.9%
same,inhibition,[20]; [23],8.8%
same,inhibition,"[20]; single agent, at 0.05 µM",4.9%
same,inhibition,"[20]; single agent, at 5 µM",-41.7%

# Reference: PubChem BioAssay
